Assay [1] relates to Zika virus NS2B-NS3 protease (linked construct). The experiment in a line: Confirmatory screen NINDS AMC qHTS for Zika virus inhibitors (AID 1347152). Further: nearly all actives have a fitted effect of over 70% in size. Further: potency means the concentration at half of the fitted maximal effect. The method in brief:
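IC50s from 4-parameter Hill fits of percent inhibition, based on AMC fluorescence gain (340/450 nm) over 15 min with 10 microM Bz-Nle-KRR-AMC. Enzyme: 1 nM linked NS2B-NS3 in Tris-HCl pH 8.0; 15-min compound preincubation.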
Background: Quantitative high-throughput screening tests each substance at several concentrations.

The subject of assay [2] is Zika virus NS2B-NS3 protease (unlinked complex). The experiment in a line: Confirmatory screen GU AMC qHTS for Zika virus inhibitors (AID 1347153). Further: nearly all actives have a fitted effect of over 70% in size. The method in brief: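 Unlinked enzyme 25 nM, Tris pH 8.0/0.01% Tween 20; cpd 15 min RT, dark; + AMC substrate 10 µM (Km 18.3 µM); 340/450 nm read at t0 and 15 min; % inhibition → 4-param fit.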
The test system of assay [3] is Zika virus NS2B-NS3 protease. In words: Primary screen GU AMC qHTS for Zika virus inhibitors (AID 1347154). Further: nearly all actives have a fitted effect of over 70% in size. The method in brief:
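Unlinked Zika NS2B hydrophilic domain–NS3 protease complex at 25 nM in 10 mM Tris-HCl pH 8.0, 0.01% Tween 20, with an AMC peptide substrate. Fluorescence change (340/450 nm) over 15 min at room temperature, normalized to controls, fitted to 4-parameter Hill.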

Assay [4] in a line: Vero cells viability qHTS for Zika virus inhibitors (AID 1347167). Further: potency means the concentration at half of the fitted maximal effect. A digest of the protocol:
(§1)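 Cells seeded at 2.5 x 10^5 cells/mL in DMEM with 4% FBS and attached overnight at 37 degrees C, then exposed to compound for 24 to 48 hours. Viability read as ATP content by CellTiter Glo luminescence.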

Assay [5] can be described thus: HepG2 cells viability qHTS for Zika virus inhibitors (AID 1347168). The method in brief: as §1
Assay [6] is described as follows: Tertiary RLuc qRT-PCR qHTS assay for Zika virus inhibitors (AID 1347169). Further: nearly all actives have a fitted effect of over 55% in size. Further: potency means the concentration at half of the fitted maximal effect. The method in brief: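 Orthogonal cell-based readout: luminescence measured 1-1.5 hrs after adding live-cell Renilla substrate to Vero cells that had been infected with ZIKV-RLuc (MOI 1-2) post-compound, incubated 48-72 hrs at 37 degrees C.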
Assay [7] can be described thus: qHTS for inhibitors of adenylyl cyclases using a fission yeast platform: a pilot screen against the NCATS LOPAC library (AID 1347410). A digest of the protocol: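 GFP from fbp1-GFP reporter, read by Acumen laser cytometry, indicates AC inhibition in fission yeast expressing AC9, GNAS and PDE4D2. Cells grown 18 h in the dark at 30C with compounds, final up to 57 uM.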

In assay [8] the target is Protein phosphatase 1D (Homo sapiens) (UniProt O15297). In words: RapidFire Mass Spectrometry qHTS Assay for Modulators of WT P53-Induced Phosphatase 1 (WIP1) (AID 1347424).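 Further: amount of dephosphorylated VEPPL-S-QETFS peptide product formed by WIP1; series mostly up to about 63 µM.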 A digest of the protocol:
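10 nM WIP1 preincubated with compounds 1 hr at room temperature in pH 7.5 Tris buffer with 30 mM MgCl2, 1 mM TCEP; 2 uM VEPPL-pS-QETFS phosphopeptide for 5 min, formic acid quench; dephosphorylated product quantified by RapidFire MS against labelled standard.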

Assay [9] has the same target. The experiment in a line: Rhodamine-PBP qHTS Assay for Modulators of WT P53-Induced Phosphatase 1 (WIP1) (AID 1347425). A digest of the protocol: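 Steps: enzyme with Rh-PBP sensor and compounds, room-temperature incubation of 1 hr, baseline read, addition of VEPPL-pS-QETFS (10 uM final), kinetic fluorescence reads at 525/598 nm. Activity equals final minus baseline signal.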

Assay [10] is described as follows: Confirmatory screen GU Rhodamine qHTS for Zika virus inhibitors qHTS (AID 1347157). Further: potency means the concentration at half of the fitted maximal effect; nearly all actives have a fitted effect of over 70% in size. Particulars: purified enzyme assay, Rhodamine110 substrate fluorescence, 15 min. A digest of the protocol: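 Buffer 10 mM Tris-HCl pH 8.0, 0.01% Tween 20. Unlinked protease 25 nM; compound preincubation 15 min, RT, protected from light. Substrate Rhod110, 1.5 microM; ~15% conversion in 15 min.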

Assay [11] concerns Zika virus NS2B-NS3 protease (unlinked complex). In words: Primary screen GU Rhodamine qHTS for Zika virus inhibitors: Unlinked NS2B-NS3 protease assay (AID 1347159). Further: nearly all actives have a fitted effect of over 60% in size. Further: potency means the concentration at half of the fitted maximal effect. A digest of the protocol: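 Compounds, tested up to 114 microM, were incubated for 15 minutes with 25 nM unlinked NS2B-NS3 protease at pH 8.0. Cleavage of 1.5 microM Rhodamine110 substrate was then followed by fluorescence for 15 minutes.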

Assay [12] has as its system Zika virus NS2B-NS3 protease (linked construct). The experiment in a line: Primary screen NINDS Rhodamine qHTS for Zika virus inhibitors (AID 1347160). Further: nearly all actives have a fitted effect of over 55% in size. Further: potency means the concentration at half of the fitted maximal effect. A digest of the protocol: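 Percent inhibition, normalized to uninhibited and enzyme-free controls, is fitted to a 4-parameter Hill equation. Fluorescence change comes from a 15-min cleavage of 1.5 microM bis-peptide Rhodamine110 substrate by 25 nM linked NS2B-NS3 at room temperature.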

Assay [13] in a line: Confirmatory screen NINDS Rhodamine qHTS for Zika virus inhibitors (AID 1347161). Further: potency means the concentration at half of the fitted maximal effect; nearly all actives have a fitted effect of over 60% in size. Particulars: purified enzyme assay, Rhodamine110 substrate fluorescence, 15 min. A digest of the protocol: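 Kinetic fluorescence (Ex 480 nm, Em 540 nm) over 15 min with 1.5 microM Rhodamine110 peptide and 25 nM linked protease.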
The subject of assay [14] is Zika virus NS2B-NS3 protease (linked). In words: 384 well plate NINDS AMC confirmatory qHTS for Zika virus inhibitors (AID 1347163). Further: potency means the concentration at half of the fitted maximal effect; nearly all actives have a fitted effect of over 50% in size. A digest of the protocol:
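Linked protease 5/30/60 nM final; cpds up to 1 mM final, ~15 min preinc. Substrate Ac-VKTGKR-AMC 30 microM final. RT, dark, 25 min; FI ex 355/em 460; normalized to no-enzyme/no-inhibitor ctrls.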

The test system of assay [15] is Zika virus NS2B-NS3 protease (linked construct). In words: 384 well plate NINDS Rhodamine confirmatory qHTS for Zika virus inhibitors (AID 1347164).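 Further: fluorescence from protease cleavage of Ac-LKRR-rhodamine 110 substrate; potency means the concentration at half of the fitted maximal effect; nearly all actives have a fitted effect of over 65% in size.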 Particulars: rhodamine-110 peptide substrate fluorescence. The method in brief:
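Fluorescence at 485/538 nm was measured 25 minutes after adding 10 microM Ac-LKRR-Rd substrate, in the dark at room temperature. The protease (5, 30 or 60 nM final) had been preincubated ~15 minutes with compound; aprotinin as control.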

Assay [16] is described as follows: qHTS to identify inhibitors of the type 1 interferon - major histocompatibility complex class I in skeletal muscle: primary screen against the NCATS Pharmaceutical Collection (AID 1347407).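 Further: luminescence of HiBiT knocked into endogenous HLA-B as interferon-induced MHC class I level.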 A digest of the protocol:
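Compounds […] were added to CRISPR-engineered HLA-B-HiBiT C25cl48 human myoblasts with 4.0 ng/ml IFN-beta. After 24 hrs at 37 C, cells were lysed and HiBiT luminescence measured.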

In assay [17] the target is Lysine-specific demethylase 5B (Homo sapiens) (UniProt Q9UGL1). The experiment in a line: Optimization screen for KDM5B Histone Demethylases FDH coupled qHTS against the LOPAC library (AID 1347166). A digest of the protocol:
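KDM5BDeltaAP (200nM final) preincubated 10 min with compound, then 12.5uM H3K4Me3, 25uM a-ketoglutarate, ascorbate, Fe(II), NAD+ and FDH added; 50mM HEPES pH 7.5, 0.01% Tween-20. NADH fluorescence (340/450 nm) change over 30 min, room temperature.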

Assay [18] can be described thus: qHTS to identify inhibitors of the type 1 interferon - major histocompatibility complex class I in skeletal muscle: primary screen against the NCATS LOPAC collection (AID 1347405).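 Further: lytic HiBiT luminescence reporting HLA-B protein level.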 The method in brief: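 Cells: C25cl48 human myoblasts, HiBiT-tagged HLA-B*08:01, stimulated with IFN-beta 4.0 ng/ml. Compounds are titrated 1:4.3 over 7 points from 46 uM final and incubated 24 hrs; endogenous MHC class I is quantified by HiBiT lytic luminescence.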

The nature of assay [19]: qHTS to identify inhibitors of the type 1 interferon - major histocompatibility complex class I in skeletal muscle: primary screen against the NCATS Mechanism Interrogation Plate v5.0 (MIPE) Libary (AID 1347411). Further: nearly all actives have a fitted effect of over 65% in size. A digest of the protocol:
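Cells were genome-edited human myoblasts carrying a HiBit tag on endogenous HLA-B. They were treated with IFN-beta (4.0 ng/ml) and titrated compounds (top 46 uM) for 24 hrs before lytic HiBiT detection.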

A short description of assay [20]: Validation qHTS assay for inhibitors of Activation Induced Cytidine Deaminase (AID): UDG Counterscreen signal (AID 1347427). The method in brief: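 Counterscreen read of UDG activity (2 U/mL, 4/3x) in the FRET deamination format with AID (1 uM, 4/3x), DJC20/DJC23 substrates (250 nM, 4x), 4 h at room temperature. NaOH stop, fluorescence at 560 ex/665 em.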

Several values for one entry are separate records, joined by “and”; a condition that tells them apart may be missing. Equal values may be shown once. Results filed as inconclusive are left out. Activity calls are given as the source filed them. The call rests on the fitted dose curve; in most records, active means well fitted curve in the direction sought with a large enough effect; inconclusive means small, poorly fitted or top-dose-only effect, or another doubt; inactive means no such curve, though single readings can be large; an effect the other way counts as inactive or inconclusive.

Chain of Protein phosphatase 1D (Homo sapiens) (O15297 whole entry, looked up): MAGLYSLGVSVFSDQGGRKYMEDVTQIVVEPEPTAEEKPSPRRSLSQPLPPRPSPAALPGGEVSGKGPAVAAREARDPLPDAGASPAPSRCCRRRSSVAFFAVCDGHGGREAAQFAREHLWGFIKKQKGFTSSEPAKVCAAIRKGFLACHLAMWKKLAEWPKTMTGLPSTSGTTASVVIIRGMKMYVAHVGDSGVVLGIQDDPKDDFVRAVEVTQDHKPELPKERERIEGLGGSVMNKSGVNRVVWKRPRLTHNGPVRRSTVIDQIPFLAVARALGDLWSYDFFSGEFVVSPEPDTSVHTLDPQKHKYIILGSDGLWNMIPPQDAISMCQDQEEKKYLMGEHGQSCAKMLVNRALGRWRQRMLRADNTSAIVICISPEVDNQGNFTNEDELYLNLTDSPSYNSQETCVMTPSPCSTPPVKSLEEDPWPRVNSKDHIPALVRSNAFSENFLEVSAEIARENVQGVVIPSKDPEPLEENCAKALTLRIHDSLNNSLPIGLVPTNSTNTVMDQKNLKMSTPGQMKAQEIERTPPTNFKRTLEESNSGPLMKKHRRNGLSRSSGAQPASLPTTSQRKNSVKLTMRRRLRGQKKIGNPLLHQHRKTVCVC
Chain of Lysine-specific demethylase 5B (Homo sapiens) (Q9UGL1 whole entry, looked up): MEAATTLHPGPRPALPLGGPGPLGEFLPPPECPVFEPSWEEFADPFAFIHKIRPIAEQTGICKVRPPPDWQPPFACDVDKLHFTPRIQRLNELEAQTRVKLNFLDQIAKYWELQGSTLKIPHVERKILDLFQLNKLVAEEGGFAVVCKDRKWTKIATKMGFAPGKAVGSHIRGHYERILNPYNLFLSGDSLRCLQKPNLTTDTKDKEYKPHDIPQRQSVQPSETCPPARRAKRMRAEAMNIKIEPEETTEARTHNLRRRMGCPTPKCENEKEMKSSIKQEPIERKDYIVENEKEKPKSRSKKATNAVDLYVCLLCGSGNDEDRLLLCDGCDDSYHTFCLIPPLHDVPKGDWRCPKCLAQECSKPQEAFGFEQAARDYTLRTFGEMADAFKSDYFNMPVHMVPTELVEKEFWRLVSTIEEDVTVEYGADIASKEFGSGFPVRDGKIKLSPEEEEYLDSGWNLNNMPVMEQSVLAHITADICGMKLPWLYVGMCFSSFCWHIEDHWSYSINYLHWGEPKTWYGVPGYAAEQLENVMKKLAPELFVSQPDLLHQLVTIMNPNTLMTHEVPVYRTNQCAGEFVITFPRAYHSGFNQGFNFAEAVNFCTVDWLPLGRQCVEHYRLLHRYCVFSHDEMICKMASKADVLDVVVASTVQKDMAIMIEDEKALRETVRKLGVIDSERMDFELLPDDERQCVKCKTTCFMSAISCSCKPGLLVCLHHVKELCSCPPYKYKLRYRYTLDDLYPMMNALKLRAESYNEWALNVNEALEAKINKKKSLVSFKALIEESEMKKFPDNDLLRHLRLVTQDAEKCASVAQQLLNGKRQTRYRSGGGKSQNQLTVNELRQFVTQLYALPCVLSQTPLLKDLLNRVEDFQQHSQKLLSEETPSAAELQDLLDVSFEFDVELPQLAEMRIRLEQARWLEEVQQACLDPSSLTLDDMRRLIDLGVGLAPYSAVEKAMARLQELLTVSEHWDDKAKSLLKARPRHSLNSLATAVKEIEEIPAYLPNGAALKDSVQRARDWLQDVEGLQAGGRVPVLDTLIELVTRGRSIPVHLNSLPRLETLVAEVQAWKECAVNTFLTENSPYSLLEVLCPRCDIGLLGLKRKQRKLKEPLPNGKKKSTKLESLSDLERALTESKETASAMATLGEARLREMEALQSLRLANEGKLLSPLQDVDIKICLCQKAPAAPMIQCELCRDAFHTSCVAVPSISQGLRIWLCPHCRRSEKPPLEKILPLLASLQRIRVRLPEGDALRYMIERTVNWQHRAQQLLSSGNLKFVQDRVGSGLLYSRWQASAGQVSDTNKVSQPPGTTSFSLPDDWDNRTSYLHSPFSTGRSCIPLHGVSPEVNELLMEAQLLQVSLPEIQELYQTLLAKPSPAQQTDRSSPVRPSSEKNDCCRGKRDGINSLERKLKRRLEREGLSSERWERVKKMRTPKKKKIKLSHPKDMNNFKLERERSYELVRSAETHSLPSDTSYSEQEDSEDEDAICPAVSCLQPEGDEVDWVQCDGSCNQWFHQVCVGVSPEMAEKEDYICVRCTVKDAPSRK

`NC1[C@H]2CN(c3nc4c(cc3F)c(=O)c(C(=O)O)cn4-c3ccc(F)cc3F)C[C@@H]12` (stereo partly specified): the Potency entry in [1], in assay [3], in assay [4] and in assay [6] was “inactive” in each case. The outcome in [2], in assay [5], in [7], in assay [8] and in assay [9] was inactive.

Turning to `Cc1cc(C(C#N)c2ccc(Cl)cc2)c(Cl)cc1NC(=O)c1cc(I)cc(I)c1O` (stereo unspecified), the Potency was 11.1 µM (active) in assay [1]; 1.75 µM (active) and 1.56 µM (active) in [10]; 1.78 µM (active) in assay [11]; 3.16 µM (active) in assay [12]; 2.78 µM (active) and 2.21 µM (active) in [13]; 4.47 µM (active) in assay [14]. For the same compound, the Potency in [15] was 1.78 µM (active); in [4] it was 13.1 µM (active); in assay [6], 6.58 µM (active) and 16.5 µM (active). In assay [5], the outcome was inactive. In addition, the Potency entry in assay [16] is “inactive”.

For `CC1=C(/C=C/C(C)=C/C=C/C(C)=C/C(=O)O)C(C)(C)CCC1`, the Potency entry in assay [3], in assay [18], in assay [16], in assay [19] and in [20] was “inactive” each time. Besides, the outcome in assay [17], in assay [7], in [8] and in assay [9] was inactive.

`CC(C)(C)C(=O)C(Oc1ccc(Cl)cc1)n1ccnc1` (stereo unspecified): the Potency result in assay [3], in [11], in [12] and in assay [16] was “inactive” throughout. The compound was classed as inactive in [8] and in assay [9].

For the compound `Cc1ccc2nc(N)[nH]c(=O)c2c1Sc1ccncc1`, the Potency entry in assay [3], in assay [11] and in assay [12] was “inactive” throughout. Moreover, the result in [8] and in assay [9] was inactive.

Take `CCOc1nc2cccc(C(=O)O)c2n1Cc1ccc(-c2ccccc2-c2nn[nH]n2)cc1`: the Potency entry in assay [3], in [11], in assay [12] and in assay [16] was “inactive” each time. The compound was classed as inactive in assay [8] and in assay [9].

For `CCOc1ccc2ccccc2c1C(=O)N[C@@H]1C(=O)N2[C@@H]1SC(C)(C)[C@@H]2C(=O)O`, the Potency entry in assay [3], in assay [11], in assay [12] and in assay [16] was “inactive” each time. Also, the compound was classed as inactive in [8] and in assay [9].

On to `C[C@@H]1C[C@H]2[C@@H]3C[C@H](F)C4=CC(=O)C=C[C@]4(C)[C@@]3(F)[C@@H](O)C[C@]2(C)[C@@]1(O)C(=O)CO`, for which the Potency result in assay [3], in assay [11], in assay [12] and in assay [16] was “inactive” throughout. Further, the compound was classed as inactive in assay [8] and in assay [9].

`CCN(CC)C(=O)Nc1ccc(OCC(O)CNC(C)(C)C)c(C(C)=O)c1` (stereo unspecified): the Potency result in assay [3], in assay [11], in assay [12] and in [16] was “inactive” throughout. Further, the result in assay [8] and in assay [9] was inactive.

As for `CCCCOc1cc(C(=O)OCCN(CC)CC)ccc1N`, the Potency result in assay [3], in assay [11], in [12] and in [16] was “inactive” each time. Moreover, the compound was classed as inactive in assay [8] and in [9].

For the compound `OCC(O)CN1CCN(c2ccccc2)CC1` (stereo unspecified), the Potency result in assay [3], in [11], in assay [12] and in [16] was “inactive” throughout. Also, the call in assay [8] and in assay [9] was inactive.

The values are drawn from PubChem BioAssay (NCATS).
